Screening data from PubChem.
D2 ag-1 = HTS Assay for Allosteric Agonists of the Human D2 Dopamine Receptor: Primary Screen for Agonists. D(2) dopamine receptor (Homo sapiens), P14416. HEK293 T-REx D2 cells, calcium flux agonist mode. activation, % at 2 µM. hit rate 0.53% among 340,000. AID 485358, 2010;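 active means activation over 3 SD above normal in the single-dose calcium agonist read, cut at about 30% in these data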; further: 0% is about no effect
Target sequence (P14416 whole entry, looked up): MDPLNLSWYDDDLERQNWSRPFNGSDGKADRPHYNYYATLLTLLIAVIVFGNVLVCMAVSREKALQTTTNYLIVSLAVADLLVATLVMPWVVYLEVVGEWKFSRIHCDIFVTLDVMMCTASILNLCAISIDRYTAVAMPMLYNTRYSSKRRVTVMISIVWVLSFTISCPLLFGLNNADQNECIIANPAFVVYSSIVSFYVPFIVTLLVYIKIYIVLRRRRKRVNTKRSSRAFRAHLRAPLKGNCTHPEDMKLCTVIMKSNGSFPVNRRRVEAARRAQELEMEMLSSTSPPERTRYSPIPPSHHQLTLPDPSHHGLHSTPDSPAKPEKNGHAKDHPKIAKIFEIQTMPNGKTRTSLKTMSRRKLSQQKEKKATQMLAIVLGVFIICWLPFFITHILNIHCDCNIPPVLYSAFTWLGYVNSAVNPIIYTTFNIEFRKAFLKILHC
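Tetracycline-induced HEK293 Trex cells with D2 receptor force-coupled to calcium signaling, plated overnight at 30 C and loaded with no-wash calcium dye. Calcium flux read kinetically for 180 s after compound addition; responses flag agonists.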
D2 antagonist = HTS Assay for Allosteric Antagonists of the Human D2 Dopamine Receptor: Primary Screen for Antagonists. HEK293 TREx D2 cells, calcium flux, dopamine EC80. inhibition, % at 10 µM. hit rate 2% among 340,000. AID 485344, 2010; in the data active means inhibition above about 30%; inactive means below that, where a call was filed; further: 0% is about no effect
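Calcium mobilization kinetics were recorded at 1 s intervals in tetracycline-induced HEK293 T-REx D2 cells, first for 180 s after compound addition and then 180 s after EC80 dopamine.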
D2 ag-2 = Beta-Arrestin HTS for Positive Allosteric Modulators of the Human D2 Dopamine Receptor: Agonists | D(2) dopamine receptor (Homo sapiens), P14416 | activation, % (no concentration beside the values) | hit rate 0.084% among 360,000 | DiscoveRx PathHunter D2 beta-arrestin, luminescence, 90 min; 100% = 57 uM dopamine signal; in the data active means activation above about 40%
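Agonist mode: compounds alone added to overnight-plated D2 PathHunter cells for 90 min at 37 C, with 57 uM final dopamine (EC100) defining full response. Beta-arrestin recruitment detected by chemiluminescent reagent, read after 1 h at ambient temperature.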
D2 PAM-1 = Beta-Arrestin HTS for Positive Allosteric Modulators of the Human D2 Dopamine Receptor: Potentiators; D(2) dopamine receptor (Homo sapiens), P14416; DiscoveRx D2 beta-arrestin cells, luminescence, 90 min; 100% = 57 uM dopamine signal; potentiation, % (concentration not given with the values); hit rate 0.23% among 360,000; in the data active means potentiation above about 50%
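PathHunter D2 cells, attached overnight at 37 deg C, received compound in DMSO plus dopamine at EC20 (50 nM final) for 90 min at 37 deg C. Beta-arrestin recruitment was read as luminescence after 1 h with detection reagent at ambient temperature.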
D2 PAM-2 = HTS Assay for Positive Allosteric Modulators of the Human D2 Dopamine Receptor: Primary Screen for Potentiators | D(2) dopamine receptor (Homo sapiens), P14416 | HEK293 T-REx D2, calcium flux, EC20 dopamine potentiation | potentiation, % at 10 µM | hit rate 0.34% among 340,000;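 active means potentiation over 3 SD above the plate norm, cut at about 30% in these data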; further: 0% is about no effect
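Calcium flux readout, no-wash dye, 1 read/s. Inducible HEK293 Trex D2 line, overnight 30 C. Compound alone 180 s (agonist flags), then EC20 dopamine, another 180 s to score potentiation.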
An asterisk follows results filed as active; ? = inconclusive; · = no result shown. This is a sample that favours compounds with a hit; in the whole collection about 2.4% have one here.

SMILES	D2 ag-1	D2 antagonist	D2 ag-2	D2 PAM-1	D2 PAM-2
CCCN(C#N)c1nc(NCC)nc(NC(C)C)n1	-2	5	1	-14	4
CCOc1cc(/C=C2\SC(=S)N(C(C(=O)O)c3ccccc3)C2=O)ccc1O (stereo not given)	0	-8	-11	-20	12
Cc1ccc(C(=O)Nc2cc(Cl)ccc2N2CCCCC2)s1	1	32*	0	-2	-4
COc1cc(C(=O)NC2CC3CCCC(C2)N3Cc2ccccc2)cc(OC)c1OC (stereo not given)	-1	84*	-2	-7	-32
c1cc2c3c(cccc3c1)NC1(CCC3(CC1)Nc1cccc4cccc(c14)N3)N2	4	-8	0	71*	-4
CCc1ccc(N=c2c([N+](=O)[O-])nn(-c3ccccc3)n2O)cc1	1	8	13	90*	4
Cc1c(NS(=O)(=O)c2ccc(NCCN3CCOCC3)c([N+](=O)[O-])c2)c(=O)n(-c2ccccc2)n1C	-1	6	3	-9	31*
CN(C)C1(CNC(=O)c2cccc(S(=O)(=O)NCc3ccccc3)c2)CCCCC1	0	45*	-6	-6	3
CC1CN(c2c3c(nc4ncnn24)CCCC3)CC(C)O1 (stereo not given)	1	-2	-3	-22	32*
Cc1ccc(NC(=S)N2CCN(Cc3ccccc3)CC2)cc1	0	-13	2	-9	·
Cc1ccc(C)c(OCc2cc(C(=O)N(C)Cc3nccn3C)no2)c1	35*	3	-2	-8	-3
COc1ccccc1NC(=O)NCC(=O)Nc1ccc(F)c(F)c1	·	·	-2	-12	·
CCOC(=O)C1(CCOC)CCN(Cc2nc(C(C)C)cs2)CC1	-2	33*	1	-9	-3
Cc1c(CCC(=O)NCc2ccc(F)cc2)c(=O)oc2cc(O)ccc12	·	·	·	·	9
N#CC1=C(N)Oc2cc(O)c(Cl)cc2C1c1cccnc1 (stereo not given)	14	-3	4	-5	0
CC(=O)Nc1ccc(S(=O)(=O)N2CCC(n3c(C(F)(F)F)nc4cccnc43)CC2)cc1	·	·	·	·	-7
O=C(CSc1nnc(-c2ccc(Br)o2)n1Cc1ccccc1)c1ccccc1F	0	4	-4	-8	71*
O=C(CSc1nc(=O)n(Cc2ccccn2)c2c1CCC2)Nc1ccccc1	0	·	·	·	16
Cc1ccc(NC(=O)C2OCCc3ccccc32)cc1C (stereo not given)	-2	42*	-4	-7	12
COC(=O)c1ccccc1NC(=O)Cn1c(=O)n(CCCC(=O)NCCc2ccc(OC)c(OC)c2)c(=O)c2ccccc21	0	·	·	·	0
CCOc1ccccc1N1CCN(CC(O)COCc2cccs2)CC1 (stereo not given)	8	68*	-3	-19	-28
CS(=O)(=O)Nc1nc2n(n1)C(c1ccccc1)C=C(c1ccc(Br)cc1)N2 (stereo not given)	2	-5	?	75*	-6
CC(=O)C1CCC2C3CCC4=CC(=O)CCC4(C)C3(Br)C(=O)CC12C (stereo not given)	·	·	11	61*	·
Cc1ccc(S(=O)(=O)N2CCOCC2)cc1C(=O)Nc1ccccc1C(=O)O	1	·	·	·	16
COc1cccc(NC(=O)CC(C)S(=O)(=O)c2ccc3c(c2)NC(=O)CO3)c1 (stereo not given)	0	·	·	·	5
Cc1ccc(Cl)cc1NC(=O)Cn1nc2c(cc1=O)CC(C)CC2 (stereo not given)	1	·	·	·	-2
COc1ccccc1C(=O)COC(=O)CCN=C1NS(=O)(=O)c2ccccc21	0	-14	2	-16	-3
Cc1cccc(C(=O)O/N=C(\N)c2ccc(Br)cc2)c1	-2	-19	?	138*	-7
